Screening data (PubChem)
Only some compounds are listed: those with a hit (about 2.4% of all), similar ones and a draw of the others.
Anthrax LT inh: anthrax lethal toxin internalization inhibition | Potency, µM (top dose mostly 40 µM), usual class: inhibitors | Cells, anthrax lethal toxin internalization, FRET ratio (460/530) | 0.67% of 70,000 active; further: nearly all actives have a fitted effect of over 50% in size
AmpC nodet inh: AmpC beta-lactamase inhibition, detergent-free assay; AmpC nitrocefin hydrolysis, absorbance 480 nm, no detergent; Potency, µM (doses to about 28.7 µM); 1.8% of 71,000 active
Target sequence (P00811 whole entry, looked up): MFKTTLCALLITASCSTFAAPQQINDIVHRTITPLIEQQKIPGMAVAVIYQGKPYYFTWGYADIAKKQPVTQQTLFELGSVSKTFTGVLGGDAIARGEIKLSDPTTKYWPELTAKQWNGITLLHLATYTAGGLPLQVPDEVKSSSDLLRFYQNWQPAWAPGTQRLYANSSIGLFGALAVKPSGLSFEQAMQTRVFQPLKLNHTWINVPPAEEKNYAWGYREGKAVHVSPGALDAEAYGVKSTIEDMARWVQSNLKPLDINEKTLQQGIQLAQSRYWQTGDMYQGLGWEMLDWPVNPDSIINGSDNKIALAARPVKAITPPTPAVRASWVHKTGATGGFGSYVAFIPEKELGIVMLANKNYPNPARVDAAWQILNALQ
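Enzyme, pH 7.0 phosphate. Compound titrations were pre-incubated with AmpC for 15 min at room temperature before nitrocefin (stock 800 uM) addition; product formation was recorded at 480 nm every 20 s for 4 min.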
SmPrx2 inh: blocks S. mansoni peroxiredoxin 2 enzymatic activity. 0.07% of 65,000 active. Potency, µM. S. mansoni Prx2 activity coupled to TGR/GSH (TGR is thioredoxin glutathione reductase), NADPH fluorescence loss, qHTS
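Enzyme mix: 100 uM NADPH, 25 nM TGR, 700 uM GSH, 50 nM Prx2 in 100 mM phosphate pH 7.4, 10 mM EDTA, 0.01% Tween-20. 15 min RT with compound; NADPH/GSH added, H2O2 starts reaction; NADPH fluorescence read 8 min.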
AmpC det inh: inhibitors of E. coli AmpC beta-lactamase with detergent; P00811; purified AmpC, nitrocefin hydrolysis with detergent; Potency, µM (series often up to 28.7 µM); 0.09% of 71,000 active; AID 584; active means well fitted curve in the direction sought with a large enough effect; inconclusive means small, poorly fitted or top-dose-only effect
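E. coli AmpC (5.3 nM) in 20 mM phosphate pH 7.0 with 0.01% Triton X-100, preincubated 15 min RT with compound; nitrocefin (2 uL of 800 uM stock) hydrolysis followed by 480 nm absorbance every 20 s over 4 min.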
Of the large screens only hits and unclear results are named; the others gave an inactive call; ! = a repeat was not active; [ ] = another dose, or the depositor's remark. Unless noted, the call rests on the fitted dose curve.

Cc1ccc(NC(=O)c2c(-c3c(F)cccc3Cl)noc2C)cc1F	Anthrax LT inh 10µM (no result: SmPrx2 inh)
CCCN(CCC)CCNC(=O)CS(=O)Cc1nc(-c2ccc(C)cc2)oc1C (stereo not drawn)	none
Cc1nc2ccccc2c2oc(C(=O)N3CCc4ccccc4C3)cc12	Anthrax LT inh 10µM
O=C(CCN1CCCCC1)c1csc2ccccc12	none
CC(C)CNc1nc2ncnc(N)c2[nH]1	none
Cc1nn(-c2ccccc2)c2nc(N)c(C#N)c(-c3ccc(F)cc3)c12	Anthrax LT inh 5µM (no result: SmPrx2 inh)
OCC(CO)(CO)N=Cc1cc(Br)ccc1O	none
COCCNC(=O)c1ccc(CS(=O)(=O)c2ccc(OC)cc2)o1	AmpC nodet inh 3.98µM[single pt active]
Cn1c(C(=O)NCCN2CCN(c3ccccc3F)CC2)cc2c(=O)n(C)c3ccccc3c21	AmpC nodet inh 4µM[single pt active]
CCOC(=O)C1CCCN(c2c(NCc3ccco3)c(=O)c2=O)C1 (stereo not drawn)	AmpC nodet inh 4µM[single pt active]
Cc1cc(NC(=O)C2CCCN(S(=O)(=O)c3c(C)noc3C)C2)no1 (stereo not drawn)	AmpC nodet inh 4µM[single pt active]
C=C(CO)[C@H]1Cc2c(ccc3c(=O)c4c(oc23)COc2cc(OC)c(OC)cc2-4)O1	none
C[N+](C)(C)[C@@H](C1=CCCC1=O)c1ccccc1	Anthrax LT inh inconclusive
CC(C)CNC(=O)c1cccc(NC(=O)c2ccc(NC(=O)c3ccco3)cc2)c1	AmpC nodet inh 15.8µM[single pt active]
COc1ccccc1S(=O)(=O)Cc1ccc(C(=O)NCc2cccnc2)o1	AmpC nodet inh 3.98µM[single pt active]
Cc1noc(C)c1-c1ccc2ncnc(N(C)Cc3ccco3)c2c1	none
CCCOC(=O)[C@@H]1[C@@H](C(=O)O)[C@H]2CC[C@@H]1O2	none
COC(=O)NC(/C(C(=O)OC)=C(\C)NCc1ccccc1)c1ccc2ccccc2c1 (stereo not drawn)	none (no result: AmpC nodet inh, SmPrx2 inh, AmpC det inh)
COc1cc(N=C(N)N=C(N)N)c2ncccc2c1	none
COc1cccc2cc(C(=O)n3ccc(C)n3)c(=O)oc12	AmpC nodet inh 10µM, AmpC det inh 10µM
O=C1C=CC2=C3c4cc(O)c(O)cc4C[C@@]3(O)COC2=C1O	Anthrax LT inh 25µM, AmpC nodet inh 16µM
CC[C@H]1CN2CCc3cc(OC)c(OC)cc3[C@H]2C[C@@H]1C[C@H]1NCCc2c1[nH]c1ccc(O)cc21	Anthrax LT inh inconclusive
O=C(NCc1ccc2c(c1)OCO2)Oc1ccccc1	AmpC nodet inh 3.98µM[single pt active]
CC(=O)OC[C@@H]1O[C@@H](O/N=C2/C[C@@H](O)[C@@H](O)[C@@H]3[C@@H]4C(=O)N(C(C)(C)C)C(=O)[C@H]4CC[C@H]23)[C@H](OC(C)=O)[C@H](OC(C)=O)[C@@H]1OC(C)=O	none (no result: AmpC nodet inh, SmPrx2 inh, AmpC det inh)
CC[C@H](CN(C)C)C(=O)c1ccco1	none
COc1cccc(C(=O)Nc2ccc(C)cc2)c1	none
O=C(O)c1ccccc1Nc1cccc(OCc2ccc3ccccc3n2)c1	Anthrax LT inh 15.8µM!, AmpC nodet inh 15.8µM![single pt active]
CCOC(=O)N1CCC(NC(=O)CCc2c(C)nc3c(c(C)nn3-c3ccccc3)c2C)CC1	AmpC nodet inh 4µM[single pt active]
COc1ccc(S(=O)(=O)Cc2ccc(C(=O)NCc3cccs3)o2)cc1	AmpC nodet inh 4µM[single pt active]
COC(=O)c1cccc(C(=O)Nc2ccc(C)cc2)n1	Anthrax LT inh 5µM
CCOC(=O)c1c(C)n(CCOC)c2ccc(O)cc12	none
C/C(=C\[C@@H](NP(=O)(c1ccccc1)c1ccccc1)c1ccccc1)CO[Si](c1ccccc1)(c1ccccc1)C(C)(C)C	none (no result: SmPrx2 inh)
O=C(Nc1nccs1)C1CCCN(S(=O)(=O)c2cccnc2)C1 (stereo not drawn)	AmpC nodet inh 3.98µM[single pt active]
COc1cc(OC)c(C2=NOC(C(=O)Nc3cc(C)nn3-c3ccccc3)C2)cc1Cl (stereo not drawn)	Anthrax LT inh inconclusive
O=C(Cn1ncc2c(=O)oc3ccccc3c21)NCC1COc2ccccc2O1 (stereo not drawn)	AmpC nodet inh 0.794µM
CCOc1ccccc1-n1nnnc1SCC(=O)Nc1cc(C)on1	none
COc1cccc(Nc2cc(C)nc3ccccc23)c1	none
Cn1c(=O)c2[nH]cnc2n(C)c1=O.[CH2-][C@H](Cc1cccc2cc(C(=O)O)c(=O)oc12)OC.[Hg].[OH-]	Anthrax LT inh inconclusive, SmPrx2 inh inconclusive
Cc1c(C(=O)c2ccc3ccccc3c2)c2cccc3c2n1[C@H](CN1CCOCC1)CO3	Anthrax LT inh 2µM
C/C(=C\C(=O)c1ccc(C)cc1)Nc1cccc(O)c1	Anthrax LT inh 10µM (no result: SmPrx2 inh)
O=C(O)C(Cl)(c1ccccc1)c1ccccc1	Anthrax LT inh inconclusive
Cc1ccc(-c2csc(N3CCC(C(N)=O)(N4CCCCC4)CC3)n2)cc1	AmpC nodet inh 3.98µM[single pt active]
Oc1ccc2cc(SSc3ccc4cc(O)ccc4c3)ccc2c1	Anthrax LT inh inconclusive, AmpC nodet inh 16µM (no result: SmPrx2 inh)
O=C(c1ccccc1)c1cn(CC(=O)N2CCCC2)c2ccccc12	AmpC nodet inh 4µM[single pt active]
CCn1cc(C(=O)NCc2ccc3c(c2)OCO3)c(=O)c2cc(S(=O)(=O)N3CCOCC3)ccc21	Anthrax LT inh inconclusive
COc1ccc(CNC(=O)Cc2nn(C)c(=O)c3ccccc23)cc1	none
O=C(NCCC1=CCCCC1)C1CCCN(S(=O)(=O)c2cccnc2)C1 (stereo not drawn)	AmpC nodet inh 2.51µM[single pt active]
COc1ccc2c(c1)CCC1C2CC[C@]2(C)[C@H](NCCCCCCN3C(=O)C=CC3=O)CC[C@@H]12 (stereo partly drawn)	none
COc1ccccc1N1CCN(C(=O)CCCC2=NS(=O)(=O)c3ccccc3N2)CC1	AmpC nodet inh 4µM[single pt active]
Cc1c(N=C=O)cccc1N=C=O	none (no result: SmPrx2 inh)
COc1ccc(Br)cc1CNC(=O)C1CCCN(S(C)(=O)=O)C1 (stereo not drawn)	Anthrax LT inh 10µM
O=c1c(O)c(-c2ccc(O)cc2)oc2ccc(O)cc12	AmpC nodet inh 15.8µM[single pt active]
CC(C)Oc1ccc(NC(N)=O)cc1	Anthrax LT inh inconclusive
Oc1cccc(Nc2nc(NCC3CCCO3)c3ccccc3n2)c1 (stereo not drawn)	AmpC nodet inh 10µM
COc1ccc(C(=O)Nc2ccc(Cl)cc2C(=O)NCc2ccco2)cc1OC	Anthrax LT inh 7.9µM (no result: SmPrx2 inh)
CCOC(=O)c1cnc2c(C)c(Cl)ccc2c1N1CCOCC1	AmpC nodet inh 3.98µM[single pt active]
CCOC(=O)c1cc(-c2ccccc2)n(CC(=O)O)c1C	none
Cc1cc(=O)oc2c(OS(C)(=O)=O)c(OS(C)(=O)=O)ccc12	none
COc1ccc(C(=O)CCC(=O)N2CCN(c3ccc(N4CCOCC4)nn3)CC2)cc1	none
CCOC(=O)CCc1c(C)nc2c(c(C)nn2C(C)(C)C)c1C	Anthrax LT inh inconclusive, AmpC nodet inh 4µM[single pt active]
Cc1cc(C(=O)NCCN2CCCCC2C)n(-c2ccccc2)n1 (stereo not drawn)	none
NC(=O)C1(N2CCCCC2)CCN(C(=O)c2cccs2)CC1	AmpC nodet inh 4µM[single pt active]
CS(=O)(=O)Nc1ccc(Nc2c3ccccc3nc3ccccc23)cc1	Anthrax LT inh inconclusive
O=C1CC(c2ccc(S(=O)(=O)NCc3ccncc3)cc2)CN1 (stereo not drawn)	AmpC nodet inh 3.98µM[single pt active]
CC(=O)c1ccc(OCC(O)CN2C(C)CCCC2C)cc1 (stereo not drawn)	AmpC nodet inh 4µM[single pt active]
